MITF inh = blocks human microphthalmia-associated transcription factor. AID 1259374. AlphaScreen MITF homodimerization, bead proximity signal. O75030. inhibition, % at 2.6 µM. 0.91% of 650,000 active; in the data active = inhibition above about 50%
Target sequence (O75030 whole entry, looked up): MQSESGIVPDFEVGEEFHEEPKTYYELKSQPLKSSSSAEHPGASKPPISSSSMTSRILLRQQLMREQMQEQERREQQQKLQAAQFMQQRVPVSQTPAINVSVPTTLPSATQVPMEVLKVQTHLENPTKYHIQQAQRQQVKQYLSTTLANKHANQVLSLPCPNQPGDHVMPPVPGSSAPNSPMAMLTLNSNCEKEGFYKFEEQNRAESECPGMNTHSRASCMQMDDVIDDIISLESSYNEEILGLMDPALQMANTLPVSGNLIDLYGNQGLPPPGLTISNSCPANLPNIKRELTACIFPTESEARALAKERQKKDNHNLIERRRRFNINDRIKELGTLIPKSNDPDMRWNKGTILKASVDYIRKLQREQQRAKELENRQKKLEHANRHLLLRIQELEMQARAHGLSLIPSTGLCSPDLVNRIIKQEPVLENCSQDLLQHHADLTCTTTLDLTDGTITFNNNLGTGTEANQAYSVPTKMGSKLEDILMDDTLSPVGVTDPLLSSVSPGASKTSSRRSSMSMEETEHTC
GPR151 ag = activates the human receptor GPR151; Q8TDV0; PathHunter beta-arrestin GPR151 cells, luminescence; activation, % at 11.2 µM; 1% of 650,000 active; in the data active = activation above about 4.9%
FBW7 act = human FBW7 E3 ligase activation, primary screen; Q969H0; AlphaScreen FBW7–phospho-cyclin E peptide binding, activator screen; normalized activity (activation), % at 26.1 µM; 0.13% of 650,000 active; in the data active = normalized activity above about 1.9%;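 note: purified mutant Fbw7 with reduced substrate affinity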
TEAD-YAP inh = TEAD-YAP interaction inhibition. HEK-TIYL cells, TEAD-Gal4/YAP UAS-luciferase luminescence. inhibition, % at 9.12 µM. 1.4% of 640,000 active. AID 1259422; in the data active = inhibition above about 32%
GPR151 confirm = confirmation of human GPR151 activators | shares compounds with GPR151 ag | GPR151 PathHunter beta-arrestin cells, luminescence, 90 min; % of EA-reagent control over plate median | activation, % at 11.2 µM | 6,700 tested, under 10 active | AID 1508609;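 active = mean percent activation across replicates above the confirmation screen cutoff of 4.91%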
GPR119 ag = counter-screen for GPR151 activators: effect on human GPR119 | shares compounds with GPR151 ag | GPR119 PathHunter beta-arrestin cells, luminescence, 90 min; 0 = compound-well median, 100 = enzyme-acceptor control | activation, % at 11.2 µM | 0.3% of 6,700 active | AID 1508611;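 active = mean percent activation in the counterscreen above 29.09%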;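 note: counterscreen on off-target GPR119 to flag nonselective hits from the GPR151 activator screen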
Numbers stand for hits; – = inactive; · = no result shown. An excerpt weighted towards active compounds, which were near 3.4% of everything screened.

SMILES | MITF inh | GPR151 ag | FBW7 act | TEAD-YAP inh | GPR151 confirm | GPR119 ag
Oc1ccccc1N=Cc1nc(-c2ccccc2)oc1O | – | – | – | – | · | ·
CNCCOc1cccc(OC(C)C)c1 | – | 4.9 | – | – | – | –
CCc1cccc(NC(=O)CN(C2=NC3CS(=O)(=O)CC3S2)c2cccc(C)c2)c1 (stereo unspecified) | – | 13 | – | – | – | –
COc1ccc(/C=N/N(C)C2=NCCN2)c(OC)c1OC | – | 6.9 | – | – | – | –
CC(=O)N(c1cccc2ccccc12)C1C=CS(=O)(=O)C1 (stereo unspecified) | – | 4.9 | – | – | – | –
COc1ccccc1NC(=O)C1=C(C)Nc2nc(CCCO)nn2C1c1ccccc1F (stereo unspecified) | – | – | – | – | · | ·
O=C(/C=C/c1c(F)cccc1Cl)NCCN1CCOCC1 | – | 6.2 | – | – | – | –
CN(Cc1nc(-c2cccnc2)no1)S(=O)(=O)c1ccc(Br)cc1 | – | – | – | – | · | ·
CC(C)N1CCN(Cc2ccc(OCCO)cc2)CC1CCO (stereo unspecified) | – | 5.2 | – | – | – | –
COc1ccc(C2C(C(=O)N3CCCC3)c3ccccc3C(=O)N2C2CCCCC2)cc1 (stereo unspecified) | – | – | – | – | · | ·
Cc1cc(C)nc(-n2nc(C)c(C(O)(CC(=O)C(F)(F)F)C(F)(F)F)c2N)n1 (stereo unspecified) | – | 11 | – | – | – | –
COc1ccc(/C=C\c2nc(O)c([N+](=O)[O-])c(=O)[nH]2)cc1O | – | – | – | – | · | ·
CCOc1ccc(C(=O)Nc2nc3c(ccc4ccccc43)s2)cc1 | – | 5.5 | – | – | – | –
CC(C)(C)CC(=O)Nc1c(-c2cccs2)nc2ccccn12 | – | – | – | – | · | ·
Cc1sc(NC(=O)c2ccnn2C(C)C)c(C#N)c1C | – | – | – | – | · | ·
CCCn1c(O)c(/C=N/c2ccccn2)c(=O)[nH]c1=S | – | – | – | – | · | ·
CCCCSc1nnc2c(n1)OC(C)(C)Nc1ccccc1-2 | – | 5.1 | – | – | – | –
N=S(=NS(=O)(=O)c1ccccc1)(c1ccccc1)c1ccccc1 | – | – | – | – | · | ·
CCOc1ccc(CC(=O)Nc2ccc(-c3cn4c(n3)SCC4)cc2)cc1 | – | 5.1 | – | – | – | –
Cc1cncc2c(S(=O)(=O)N3CC[C@H](NC(=O)CN)C3)cccc12 | – | 6.1 | – | – | – | –
Cc1ccc(-n2c(CNS(C)(=O)=O)nnc2SCc2ccc(F)cc2)cc1 | – | 4.9 | – | – | – | –
COc1cc(C(=O)Nc2ccc([N+](=O)[O-])cc2)cc(Br)c1OC | – | 5.6 | – | – | – | –
COc1cc(NC(=O)c2ccccc2OC)c(C(=O)O)cc1OC | – | 6.7 | – | – | – | –
Cc1cnc(Nc2ccccc2)nc1NCCOc1ccccc1 | – | 6.0 | – | – | – | –
CCCOC(=O)C1=C(C)NC(=O)NC1c1cc(Br)c(O)c(OC)c1 (stereo unspecified) | – | – | – | – | · | ·
SMILES | MITF inh | GPR151 ag | FBW7 act | TEAD-YAP inh | GPR151 confirm | GPR119 ag
O=C(COc1ccccc1Cl)NC1CCCCCC1 | – | 4.9 | – | – | – | –
Cc1ccc(C(=O)Nc2ccc(F)c([N+](=O)[O-])c2)o1 | – | 5.4 | – | – | – | –
Cc1ccc(Nc2nc(N(C)C)nc3c2cnn3C)cc1C | – | 6.2 | – | – | – | –
O=C(c1c(-c2ccccc2)oc2ccc(O)cc12)N1CCCCC1 | – | 4.9 | – | – | – | –
Cc1ccc(NC(=O)c2ccccc2Cl)cc1C | – | – | – | – | · | ·
CC(C)(C)c1ccc(C(=O)N2N=C(c3cccnc3)CC2(O)C(F)(F)F)cc1 (stereo unspecified) | – | – | – | – | · | ·
COCCCNC(=O)C(=O)NCc1cccc(OC)c1 | – | – | – | – | · | ·
COc1ccc(-c2nnc3sc(NC(=O)c4ccccc4C)nn23)cc1OC | – | 8.8 | – | – | – | –
CCN(CC)c1nc(NCc2cccnc2)nc(N2CCN(c3ccccn3)CC2)n1 | – | 6.0 | – | – | – | –
COc1cc(-c2c(C#N)c(N)nc3sc(C#N)c(N)c23)cc(OC)c1OC | – | 11.5 | – | – | – | –
C/C(=N\NC(=O)c1cccc(Cl)c1)c1ccc([N+](=O)[O-])o1 | – | – | – | – | · | ·
N#CC1=C(SCC(=O)c2cc3ccccc3oc2=O)NC(=O)C(C#N)C12CCCCC2 (stereo unspecified) | – | – | – | – | · | ·
CSCCC(NC(=O)COc1ccccc1)C(=O)NCc1cccc(C(F)(F)F)c1 (stereo unspecified) | – | – | – | – | · | ·
CCOC(=O)N1CCc2c(sc(NC(=O)Cc3ccccc3)c2C(N)=O)C1 | – | – | – | – | · | ·
COC(=O)C1C(=O)NC(SCc2cccc3ccccc23)=C(C#N)C1c1ccccc1Cl (stereo unspecified) | – | – | – | – | · | ·
O=C1CCCN1CCn1cnc2c(NC3CCN(Cc4ccccc4)CC3)nc(Nc3ccc(C(F)(F)F)cc3)nc21 | – | – | – | – | · | ·
COc1cc(C2C(C(=O)OC3CCCC3)=C(C)NC3=C2C(=O)CC(c2ccc(Cl)cc2)C3)ccc1OC(C)=O (stereo unspecified) | – | 5.5 | – | – | – | –
CN(Cc1ccccc1)Cc1cc(-c2ncccn2)ccc1O | – | – | – | – | · | ·
CN(C)c1ccc(C(=O)N2CCN(Cc3ccc4c(c3)OCO4)CC2)cc1 | – | – | – | – | · | ·
Cn1c(Nc2ccc(-n3cc(CC(=O)NCc4nc5ccccc5[nH]4)c4ccccc43)nn2)nc2ccccc21 | – | – | – | – | · | ·
Cc1ccc(N2CC(C(=O)Nc3ccccc3C(=O)NCCc3ccccc3)CC2=O)cc1 (stereo unspecified) | – | 5.3 | – | – | – | –
CCN(CC)c1ccc(/C=N/NC(=O)c2ccc(O)cc2O)cc1 | – | 6.0 | – | 74 | – | –
COc1ccc(C2C(C#N)=C(N)Oc3cc(N)ccc32)cc1Br (stereo unspecified) | – | 7.6 | – | – | – | –
O=C(O)Cc1sc(NCc2ccco2)nc1-c1cccs1 | – | – | – | – | · | ·
COCCNC(=O)/C(C#N)=C/C=C/c1ccccc1 | – | 6.0 | – | – | – | –
SMILES | MITF inh | GPR151 ag | FBW7 act | TEAD-YAP inh | GPR151 confirm | GPR119 ag
CSc1ccc(/C=N\NC(=O)CNc2ccc(C)cc2)cc1 | – | 5.8 | – | – | – | –
COc1ccc(OC(=O)COc2ccccc2Cl)cc1 | – | 7.8 | – | – | – | –
C=CCC(CC=C)(C(=O)O)c1ccccc1 | – | 5.8 | – | – | – | –
O=C(NC(=S)NCc1ccco1)c1cc([N+](=O)[O-])ccc1N1CCOCC1 | – | 7.4 | – | – | – | –
CCCn1c(=O)c2c(nc3n(-c4ccc(F)cc4)c(C)c(C)n23)n(C)c1=O | – | – | – | – | · | ·
CC(=O)NNc1cccc(Cl)c1 | – | 6.1 | – | – | – | –
Cc1ccc(O)c2ncccc12 | – | – | – | – | · | ·
